Test system: Plasmodium falciparum
Test: GSK_TCMDC: Inhibition of Plasmodium falciparum 3D7 in whole red blood cells, using parasite LDH activity as an index of growth. Test compounds present at 2uM
Type: functional

Q: Which Inhibition does the source give for `Cl.Clc1cccnc1N1CCN(c2ncccc2Cl)CC1` here?
A: Its Inhibition is 97%.

Q: For `COCn1ncc2cc(-c3cccc(NC(=O)c4csc(NC(C)=O)n4)c3)ccc21`, which Inhibition is on record?
A: The Inhibition was 89%.

Q: How did the Inhibition turn out when `Cl.N#Cc1ccc(-c2ccc3nc(N4CCCN(C5CCC5)CC4)ccc3c2)cc1` was run?
A: Its Inhibition is 96%.

Q: Which Inhibition does the source give for `Cc1ccc2c(OCCN3CCC(Cc4cc5c(cc4F)OCC(=O)N5)CC3)cc(F)cc2n1.Cl` here?
A: The Inhibition was 100%.

Q: `CS(=O)(=O)NCCCNCc1cccc(-c2cccc(-c3nc4cc(F)ccc4[nH]3)c2)c1.O=C(O)C(F)(F)F` was tested. Which Inhibition did it give?
A: The Inhibition was 100%.

Q: With `COCCn1c(SC(C)C(=O)Nc2cc(C(F)(F)F)ccc2Cl)nc2ccccc2c1=O` (stereo not given) as the compound, how does the Inhibition read?
A: Its Inhibition is 97%.

Q: With `Cl.N=C(N)c1ccc(-c2cc3ccc(C(=N)N)cc3[nH]2)cc1` as the compound, how does the Inhibition read?
A: Its Inhibition is 99%.

Q: Which Inhibition does the source give for `c1ccc2cc3c(NCCN4CCOCC4)ccnc3cc2c1` here?
A: The Inhibition was 99%.

Q: For `COc1ccc(OC)c(Cc2cnc3nc(N)[nH]c(=O)c3c2C)c1`, which Inhibition is on record?
A: The Inhibition was 98%.

Q: How did the Inhibition turn out when `CS(=O)(=O)c1ccccc1CNC(=O)c1cccc(-c2ccc(-c3nc4cc(C(F)(F)F)ccc4[nH]3)cc2)c1` was run?
A: The Inhibition was 95%.

Q: Which Inhibition does the source give for `Nc1ccc2[nH]cc(C3CCN(CCC4CCN(C(=O)/C=C/c5ccc(Cl)c(Cl)c5)CC4)CC3)c2n1` here?
A: Its Inhibition is 100%.

Q: How did the Inhibition turn out when `CN(C)CCOc1ccnc2ccc(NC(=O)Cc3ccc(-c4ccncc4)c4ccccc34)cc12` was run?
A: Its Inhibition is 100%.

Q: Which Inhibition does the source give for `CC(CN1CCN(C)CC1)C(=O)Nc1cccc(-c2ccc(-c3nc4cc(F)ccc4[nH]3)cc2)c1` (stereo not given) here?
A: Its Inhibition is 100%.

Q: How did the Inhibition turn out when `CN1CCC(NCc2ccc(-c3ccc(S(=O)(=O)NCc4ccccc4)cc3)cc2)CC1.O=C(O)C(F)(F)F` was run?
A: The Inhibition was 99%.

Q: `COc1ccc(C2CCN(CCN3CCC(NC(=O)c4cccc(-c5ccncc5)c4)CC3)CC2)c(OC)c1` was tested. Which Inhibition did it give?
A: Its Inhibition is 94%.

Q: `CN1CCN(c2ccnc3ccc(NC(=O)Cc4ccc(-c5ccncc5)c5ccccc45)cc23)CC1` was tested. Which Inhibition did it give?
A: The Inhibition was 100%.

Q: With `CN(CCN)Cc1cccc(-c2cccc(-c3nc4cc(F)ccc4[nH]3)c2)c1.O=C(O)C(F)(F)F` as the compound, how does the Inhibition read?
A: The Inhibition was 95%.

Q: How did the Inhibition turn out when `CCCCCc1cnc2nc(N)nc(N)c2c1C.Cl` was run?
A: The Inhibition was 96%.

Q: How did the Inhibition turn out when `OC(CN(Cc1ccccc1)Cc1ccccc1)Cn1c2ccc(Cl)cc2c2cc(Cl)ccc21` (stereo not given) was run?
A: The Inhibition was 89%.

Q: `COc1ccc2nccc(N/N=C/c3ccccc3[N+](=O)[O-])c2c1` was tested. Which Inhibition did it give?
A: Its Inhibition is 100%.

Q: Which Inhibition does the source give for `Cc1n[nH]c2ccc(-c3cc(OC[C@@H](N)Cc4ccccc4)cnc3-c3ccc(OCc4cccc(F)c4)cc3)cc12.O=C(O)C(F)(F)F` here?
A: The Inhibition was 98%.

Q: How did the Inhibition turn out when `CC1CN(Cc2cccc(-c3ccc(-c4nc5cc(F)ccc5[nH]4)cc3)c2)CC(C)O1.O=C(O)C(F)(F)F` (stereo not given) was run?
A: Its Inhibition is 87%.

Q: `CS(=O)(=O)Nc1cccc(-c2cnc3[nH]cc(-c4ccc(CCC(=O)O)cc4)c3c2)c1` was tested. Which Inhibition did it give?
A: The Inhibition was 98%.

Q: For `O=C(CC1CCCC1)Nc1ccc2c(c1)CCC2`, which Inhibition is on record?
A: The Inhibition was 93%.

Q: How did the Inhibition turn out when `O=C(Nc1ccc(-c2ccc(-c3nc4cc(C(F)(F)F)ccc4[nH]3)s2)cc1)c1ccoc1` was run?
A: Its Inhibition is 94%.

Q: `COc1cc2nc(N3CCC(CNC(=O)c4ccc(-c5ccc(O)cc5)cc4)CC3)nc(N)c2cc1OC.O=C(O)C(F)(F)F` was tested. Which Inhibition did it give?
A: Its Inhibition is 100%.

Q: How did the Inhibition turn out when `Cl.O=C(/C=C/c1cccc(Cl)c1)Nc1ccc2nc(CN3CCCC3)ccc2c1` was run?
A: Its Inhibition is 99%.

Q: `OC(CNCc1ccccc1OCc1ccccc1)c1cccc(I)c1` (stereo not given) was tested. Which Inhibition did it give?
A: The Inhibition was 100%.

Q: Which Inhibition does the source give for `COC(=O)CCCCOc1cc(Cc2cnc(N)nc2N)cc(OC)c1OC` here?
A: The Inhibition was 97%.

Q: Which Inhibition does the source give for `Cc1ccc2nc(C)cc(N/N=C/c3ccccc3[N+](=O)[O-])c2c1` here?
A: The Inhibition was 100%.

Q: For `CCCCCCOc1ccc(C(=O)NCCC2CCN(CCCCCNC(=O)C=Cc3ccc(Cl)c(Cl)c3)CC2)cc1`, which Inhibition is on record?
A: Its Inhibition is 99%.

Q: How did the Inhibition turn out when `CC(C)c1ccc(NC(=O)c2cccc(CN3CCCN(CC4CCCCC4)CC3)c2)cc1.O=C(O)C(F)(F)F` was run?
A: Its Inhibition is 85%.

Q: Which Inhibition does the source give for `Cc1cccc2nc(-c3ccc(-c4ccc(NC(=O)NC5CC5c5ccccc5)cc4)cc3)[nH]c12` (stereo not given) here?
A: The Inhibition was 96%.

Q: How did the Inhibition turn out when `O=C(NCCc1ccc(Cl)c(Cl)c1)[C@@H]1CCCN1C(=O)c1ccc(O)c(-c2cccc(C(F)(F)F)c2)c1` was run?
A: The Inhibition was 97%.

Q: With `CN1CCC(N2CCC(Oc3cccc(C(=O)NCCCC4CCCC4)c3)CC2)CC1` as the compound, how does the Inhibition read?
A: The Inhibition was 100%.

Q: `CN(Cc1cccc(F)c1)C1CCN(c2cc(NC(=O)c3ccc(F)cc3)ccn2)CC1.O=C(O)C(F)(F)F` was tested. Which Inhibition did it give?
A: Its Inhibition is 95%.

Q: Which Inhibition does the source give for `c1ccc(Oc2ccc(Nc3ccnc4cc(-c5ccc(CNCCN6CCOCC6)o5)ccc34)cc2)nc1` here?
A: Its Inhibition is 100%.

Q: How did the Inhibition turn out when `CCN(CC)CCNC(=O)c1ccc(NC(=O)c2cc3c(C)nn(-c4ccc(Cl)cc4)c3s2)cc1.Cl` was run?
A: Its Inhibition is 95%.

Q: `Cl.N=C(N)c1cccc(OCCCOc2cccc(NC(=O)Nc3ccc([N+](=O)[O-])cc3)c2)c1` was tested. Which Inhibition did it give?
A: Its Inhibition is 98%.

Q: How did the Inhibition turn out when `CN(C)c1ccc(-c2cscc2C(=O)NC2CCCN(Cc3cccnc3)C2)cc1.O=C(O)C(F)(F)F` (stereo not given) was run?
A: Its Inhibition is 89%.

Source: ChEMBL document CHEMBL1157539, “Thousands of chemical starting points for antimalarial lead identification” (Nature, 2010)
